Laboratory results as given in PubChem BioAssay (Tox21).
Inconclusive results are not listed. The source made the active and inactive calls. Unless noted, calls follow the shape of the full dose curve.

Experiments:
[1] = Nuclear factor erythroid 2-related factor 2/antioxidant responsive element (Nrf2/ARE) small molecule agonists: qHTS cell viability counter screen in human keratinocytes (AID 1919968; active = well fitted curve in the direction sought with a large enough effect in the repeat runs; an effect the other way counts as inactive or inconclusive; also: nearly all actives have a fitted effect of over 55% in size)
In short: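 After a 5 h attachment period, ARE-reporter keratinocytes were dosed with compounds in DMSO and then cultured 23 h at 37 C. Cell viability came from CellTiter-Fluor signal read after a further 1 h.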

[2] = Nuclear factor erythroid 2-related factor 2/antioxidant responsive element (Nrf2/ARE) small molecule agonists: luciferase reporter gene qHTS assay in human keratinocytes (AID 1919969); also: nearly all actives have a fitted effect of over 35% in size; also: potency is read from the fitted curve at half-maximal effect
[3] = biological target: Gonadotropin-releasing hormone receptor (Homo sapiens) (UniProt P30968); assay: Human gonadotropin-releasing hormone receptor (GnRHR) small molecule agonists, calcium flux assay in GnRHR-HEK293 cells (AID 1920063); also: nearly all actives have a fitted effect of over 35% in size
In short: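 We seeded human GnRHR-expressing HEK293 cells for 18 hours, loaded them with calcium dye for an hour at 37 C, added test compounds, and recorded fluorescence intensity kinetically for three minutes.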

[4] = biological target: KiSS-1 receptor (Homo sapiens) (UniProt Q969F8); assay: Human kisspeptin (KISS1R) small molecule agonists, calcium flux assay in KISS1R-HEK293 cells (AID 1920064; active = well fitted curve in the direction sought with a large enough effect in the repeat runs; an effect the other way counts as inactive or inconclusive)
In short: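 Kinetic calcium assay, 1 s sampling over 3 min at Ex/Em 480/540, in HEK293 cells engineered with human KISS1R; compounds delivered in DMSO after 1 h dye loading.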

[5] = G protein-coupled receptor (GPCR) small molecule agonists, calcium flux assay: HEK293 wild type cell line counter screen (AID 1920065)
In short: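 Calcium-sensitive dye, loaded 1 h at 37 C into cells cultured 18 h, reports compound-evoked calcium release as fluorescence (Ex/Em 480/540), measured over 3 min. Agonist mode; 15-point titrations, triplicate.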

[6] = p53 small molecule agonists, cell-based qHTS assay with human liver microsomes (AID 1963577);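 also: p53 response element beta-lactamase reporter cells with liver microsomes plus NADPH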
In short: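 p53RE-bla cells; 5 h settle, 37 C/5% CO2; cpd + HLM 0.5 mg/mL + NADPH 0.5 mg/mL (final); 16 h 37 C; LiveBLAzer 2 h RT dark; fluorescence readout.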

[7] = p53 small molecule agonists, cell-based qHTS assay with rat liver microsomes (AID 1963578)
In short: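 Rat liver microsome activation: microsomes 0.5 mg/mL, NADPH 0.5 mg/mL final; p53RE-bla cells, 16 h 37 C; LiveBLAzer readout, 2 h RT dark.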

[8] = p53 small molecule agonists, cell-based qHTS assay with human liver microsomes: qHTS cell viability counter screen (AID 1963579); also: nearly all actives have a fitted effect of over 45% in size
In short: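 Luminescent CellTiter-Glo read-out, 30 min at room temperature, gauged cytotoxicity in p53RE-bla cells exposed 16 h at 37 C to DMSO-dissolved compounds with metabolic activation by human liver microsomes and NADPH, each 0.5 mg/mL final.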

[9] = p53 small molecule agonists, cell-based qHTS assay with rat liver microsomes: qHTS cell viability counter screen (AID 1963580); also: nearly all actives have a fitted effect of over 45% in size
In short: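 p53RE-bla HCT-116 cells (4,000/well) rested 5 h at 37 C, then given Tox21 compounds in DMSO with rat liver microsomes (0.5 mg/mL final) plus NADPH (0.5 mg/mL final) for 16 h at 37 C. Viability read by CellTiter-Glo luminescence after 30 min at room temperature.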

[10] = p53 small molecule agonists, cell-based qHTS assay: qHTS cell viability counter screen (AID 1963581); also: nearly all actives have a fitted effect of over 45% in size; also: potency is read from the fitted curve at half-maximal effect
In short: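 Following 5 h attachment, HCT-116 p53RE-bla cells took up compound for 16 h at 37 C; the reporter was read with B/G FRET substrate (2 h RT), and viability then via CellTiter-Glo ATP luminescence.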

[11] = p53 small molecule agonists, cell-based qHTS assay (AID 1963582; active = well fitted activation curve with a large enough effect in the signal ratio in the repeat runs, not every such curve was filed as active; the % refers to the signal ratio)
In short: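 In this cell-based concentration-response screen, a p53 response element drives beta-lactamase; cells received DMSO-borne compounds after 5 h culture and were incubated a further 16 h before FRET substrate development.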

[12] = biological target: 5-hydroxytryptamine receptor 2A (Homo sapiens) (UniProt P28223); assay: 5-hydroxytryptamine receptor 2A (HTR2A) small molecule antagonists, cell-based qHTS assay (AID 1963586); also: nearly all actives have a fitted effect of over 45% in size
In short: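 Antagonist-mode intracellular calcium assay: DOI (4 nM) added after 5 min compound pre-incubation at room temperature to dye-loaded HTR2A-CHO cells. Fluorescence followed for 3 min, sampled every second.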

[13] = biological target: 5-hydroxytryptamine receptor 2A (Homo sapiens) (UniProt P28223); assay: 5-hydroxytryptamine receptor 2A (HTR2A) small molecule agonists, cell-based qHTS assay (AID 1963587); also: nearly all actives have a fitted effect of over 30% in size
In short: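 HTR2A-CHO cells, plated 18 h at 37 C/5% CO2, dye-loaded 1 h at 37 C; compounds in DMSO added by pin tool (agonist mode). Intracellular calcium flux read as kinetic fluorescence on FDSS over 2 min at 1 s intervals.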

[14] = biological target: Muscarinic acetylcholine receptor M1 (Homo sapiens) (UniProt P11229); assay: Cholinergic receptor muscarinic 1 (CHRM1) small molecule antagonists, cell-based qHTS assay (AID 1963588); also: nearly all actives have a fitted effect of over 40% in size
In short: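 CHRM1-CHO calcium-flux assay, antagonist mode. Cells were seeded 18 h, dye-loaded 1 h at 37 C and given compound for 5 min at RT, then acetylcholine was added at 50nM. FDSS fluorescence was read 3 min; 15 concentrations, three runs.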

[15] = biological target: Muscarinic acetylcholine receptor M1 (Homo sapiens) (UniProt P11229); assay: Cholinergic receptor muscarinic 1 (CHRM1) small molecule agonists, cell-based qHTS assay (AID 1963589); also: nearly all actives have a fitted effect of over 35% in size
In short: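 Measures agonist-induced intracellular calcium rise. Stable human CHRM1 CHO line, 1 h dye load at 37 C, compounds from DMSO, kinetic fluorescence read.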

[16] = cAMP Responsive Elements (CRE) small molecule agonists, cell-based qHTS assay (AID 1963590)
In short: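 A CRE-responsive beta-lactamase reporter in HEK 293T cells was used. Treatment ran 3 h at 37 C; detection used LiveBLAzer B/G FRET substrate for 2 h at room temperature.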

[17] = cAMP Responsive Elements (CRE) small molecule antagonists, cell-based qHTS assay (AID 1963591; active = well fitted inhibition curve with a large enough effect in the signal ratio in the repeat runs, not every such curve was filed as active; the % refers to the signal ratio)
In short: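 HEK293T cells carrying a CRE-driven beta-lactamase reporter receive compound and NKH477 (0.25 uM final) for 3 h. Fluorescence from LiveBLAzer B/G FRET substrate is read after 2 h at room temperature.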

[18] = biological target: Beta-2 adrenergic receptor (Homo sapiens) (UniProt P07550); assay: Adrenergic beta2 receptor (ADRB2) small molecule antagonists, cell-based qHTS assay (AID 1963592); also: series mostly up to about 92 µM; nearly all actives have a fitted effect of over 50% in size
In short: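 Cells (CHO, stable ADRB2 overexpression) incubated 18-20hr at 37C; compounds added from DMSO; agonist mix (1nM isoproterenol, 100uM IBMX, 25uM Ro-20-1724) added; 0.5hr RT; d2-cAMP and anti-cAMP-cryptate added; 1hr RT; 665/615 nm read.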

[19] = biological target: D(2) dopamine receptor (Homo sapiens) (UniProt P14416); assay: Dopamine D2 receptor (DRD2) small molecule agonists, cell-based qHTS assay (AID 1963594); also: nearly all actives have a fitted effect of over 35% in size
In short: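 HEK293 cells stably expressing DRD2 were cultured 24 h at 37 C, then given Ro20-1724 (0.1 mM final) and compounds for 10 min at room temperature. NKH477 (200nM) was then added for 30 min. cAMP was read by HTRF.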

[20] = biological target: D(2) dopamine receptor (Homo sapiens) (UniProt P14416); assay: Dopamine D2 receptor (DRD2) small molecule antagonists, cell-based qHTS assay (AID 1963595; active = well fitted inhibition curve with a large enough effect in the signal ratio in the repeat runs, with a control signal flat; the % refers to the signal ratio)
In short: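 Antagonist mode in DRD2-HEK293 cells: after compound addition with 0.1 mM Ro20-1724, cells received quinpirole (12 nM) and NKH477 (200 nM) for 30 min at room temperature; HTRF cAMP read after 1 h detection.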

Measured: Potency

Beta-2 adrenergic receptor (Homo sapiens), sequence (P07550 whole entry, looked up): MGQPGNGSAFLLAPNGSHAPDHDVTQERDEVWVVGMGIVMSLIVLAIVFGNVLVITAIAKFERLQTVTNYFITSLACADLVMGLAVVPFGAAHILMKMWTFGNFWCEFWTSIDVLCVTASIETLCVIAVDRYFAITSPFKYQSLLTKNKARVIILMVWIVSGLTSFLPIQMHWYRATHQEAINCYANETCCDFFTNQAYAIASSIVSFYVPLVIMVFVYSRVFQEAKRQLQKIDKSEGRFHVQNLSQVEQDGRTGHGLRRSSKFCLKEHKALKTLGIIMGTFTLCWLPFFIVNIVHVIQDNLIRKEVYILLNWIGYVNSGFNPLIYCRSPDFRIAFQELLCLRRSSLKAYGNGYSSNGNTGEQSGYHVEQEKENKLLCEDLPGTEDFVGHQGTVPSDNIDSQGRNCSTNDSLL
Muscarinic acetylcholine receptor M1 (Homo sapiens), sequence (P11229 whole entry, looked up): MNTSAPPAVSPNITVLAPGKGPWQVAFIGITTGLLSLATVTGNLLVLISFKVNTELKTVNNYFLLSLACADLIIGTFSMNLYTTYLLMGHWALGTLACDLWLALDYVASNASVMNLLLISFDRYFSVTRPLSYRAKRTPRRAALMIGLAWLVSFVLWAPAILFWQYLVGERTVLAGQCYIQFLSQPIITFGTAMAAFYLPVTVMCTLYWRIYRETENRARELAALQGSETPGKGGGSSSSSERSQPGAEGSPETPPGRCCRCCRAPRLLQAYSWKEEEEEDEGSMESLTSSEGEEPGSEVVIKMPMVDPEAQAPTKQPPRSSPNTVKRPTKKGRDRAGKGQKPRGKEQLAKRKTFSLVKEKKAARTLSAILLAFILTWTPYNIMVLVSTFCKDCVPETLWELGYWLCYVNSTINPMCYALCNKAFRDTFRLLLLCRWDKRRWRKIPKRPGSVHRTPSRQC
5-hydroxytryptamine receptor 2A (Homo sapiens), sequence (P28223 whole entry, looked up): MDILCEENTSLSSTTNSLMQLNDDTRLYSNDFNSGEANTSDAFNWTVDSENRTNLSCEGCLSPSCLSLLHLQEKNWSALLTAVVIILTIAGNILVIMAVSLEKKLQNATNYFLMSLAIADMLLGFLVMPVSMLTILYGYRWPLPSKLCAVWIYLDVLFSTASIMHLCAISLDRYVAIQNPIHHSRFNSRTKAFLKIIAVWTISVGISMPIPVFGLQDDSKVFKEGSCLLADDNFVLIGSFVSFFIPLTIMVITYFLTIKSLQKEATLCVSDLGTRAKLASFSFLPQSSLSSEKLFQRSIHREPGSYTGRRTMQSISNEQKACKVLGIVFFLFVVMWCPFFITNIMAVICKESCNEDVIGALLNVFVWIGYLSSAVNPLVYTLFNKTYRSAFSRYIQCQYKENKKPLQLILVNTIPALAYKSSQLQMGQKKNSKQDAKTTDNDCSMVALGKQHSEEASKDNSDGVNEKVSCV
KiSS-1 receptor (Homo sapiens), sequence (Q969F8 whole entry, looked up): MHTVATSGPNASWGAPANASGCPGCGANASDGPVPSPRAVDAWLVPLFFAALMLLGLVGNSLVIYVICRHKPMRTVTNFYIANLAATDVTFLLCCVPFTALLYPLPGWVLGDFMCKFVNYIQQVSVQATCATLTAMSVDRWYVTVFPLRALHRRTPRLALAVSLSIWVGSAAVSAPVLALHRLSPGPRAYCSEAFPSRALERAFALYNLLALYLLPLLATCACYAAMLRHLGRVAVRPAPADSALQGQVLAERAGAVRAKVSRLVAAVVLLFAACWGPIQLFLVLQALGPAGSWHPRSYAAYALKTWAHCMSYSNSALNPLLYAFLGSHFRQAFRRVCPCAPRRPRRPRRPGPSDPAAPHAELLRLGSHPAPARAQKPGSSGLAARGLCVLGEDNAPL
D(2) dopamine receptor (Homo sapiens), sequence (P14416 whole entry, looked up): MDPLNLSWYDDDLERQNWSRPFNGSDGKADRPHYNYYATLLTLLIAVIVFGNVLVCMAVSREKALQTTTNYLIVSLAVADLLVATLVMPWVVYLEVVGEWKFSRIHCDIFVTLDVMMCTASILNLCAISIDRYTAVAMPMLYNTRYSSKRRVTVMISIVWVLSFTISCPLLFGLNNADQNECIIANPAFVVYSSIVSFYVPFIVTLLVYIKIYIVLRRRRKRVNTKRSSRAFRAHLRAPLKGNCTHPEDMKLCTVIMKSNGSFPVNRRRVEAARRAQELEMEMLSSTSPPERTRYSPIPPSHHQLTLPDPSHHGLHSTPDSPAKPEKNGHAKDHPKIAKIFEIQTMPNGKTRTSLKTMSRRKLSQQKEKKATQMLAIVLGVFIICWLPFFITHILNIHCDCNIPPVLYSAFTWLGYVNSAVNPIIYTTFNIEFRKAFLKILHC
Gonadotropin-releasing hormone receptor (Homo sapiens), sequence (P30968 whole entry, looked up): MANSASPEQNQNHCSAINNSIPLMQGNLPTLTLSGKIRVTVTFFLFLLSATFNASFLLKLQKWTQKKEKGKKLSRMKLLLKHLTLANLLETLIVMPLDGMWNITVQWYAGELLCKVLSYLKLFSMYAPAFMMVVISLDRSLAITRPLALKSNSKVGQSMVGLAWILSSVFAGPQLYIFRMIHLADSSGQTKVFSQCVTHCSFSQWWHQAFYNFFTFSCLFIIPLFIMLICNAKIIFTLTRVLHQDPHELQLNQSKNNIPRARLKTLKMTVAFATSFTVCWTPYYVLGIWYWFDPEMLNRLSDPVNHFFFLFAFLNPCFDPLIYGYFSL

CCOC(=O)Nc1cccc(OC(=O)Nc2ccccc2)c1
inactive: all assays above

CC(C)c1ccc(O)cc1
inactive: all assays above

CCN(CC)Cc1nccn1-c1ccc([N+](=O)[O-])cc1C(=O)c1ccccc1Cl
inactive: all assays above

CN(C)c1ccc(N(C)C)cc1
active: [2] 54.6 µM | [10] 0.365 µM
not listed: [17] | [18] | [19] | [20]
inactive: all other assays above

Cc1nn(-c2cc(NS(C)(=O)=O)c(Cl)cc2Cl)c(=O)n1C(F)F
inactive: all assays above

Cc1cnc[nH]1
inactive: all assays above

C=CC1CC=CCC1 (stereo unspecified)
inactive: all assays above
